Targets with a hit are over-represented here; the source holds about 7,900 in all. About 0.6% of all pairs of compound and target were hits.
molecular target: YBX1 (UniProt C9J5V9); assay: log2 fold change, soluble protein after heating vs DMSO (PISA); higher = thermal stabilisation; K562 cells, 10 uM, 30 min; active = over 0.2 and 3.5 SD of the protein, either way, in both replicates (recomputed)
Summary of the method: (§1)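 K562 cells (2×10^6 cells/mL) were treated with 10 μM compound for 30 min, and aliquots were heated for 3 min over 48°C-58°C. Pooled aliquots were extracted in PBS with 0.5% NP-40 at 4°C, and the supernatant after 21,000xg for 90 min was measured by TMTpro 16plex LC-MS/MS with channel sums equalised. Reported thermal stability, relative to control samples and from duplicates, is a log2 fold change.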

log2 fold change, inactive:
C/C(=N\NC(=O)c1cccc(S(=O)(=O)N2CCOCC2)c1)c1cc(Cl)ccc1O 0.233, Cc1cccc(-c2[nH]c(C(C)(C)C)nc2-c2ccc3nccnc3c2)n1 -0.03, CC(C)N(C[C@H]1O[C@@H](n2cnc3c(N)ncnc32)[C@H](O)[C@@H]1O)[C@H]1C[C@@H](CCc2nc3cc(C(C)(C)C)ccc3[nH]2)C1 [pinometostat] -0.093, O=C(Nc1nc2ccccc2n1CCN1CCOCC1)c1cccc([N+](=O)[O-])c1 [IRAK-1-4 Inhibitor I] 0.049, C[C@@H](Oc1cc(-c2cnn(C3CCNCC3)c2)cnc1N)c1c(Cl)ccc(F)c1Cl [crizotinib] 0.028, O=C1c2ccccc2-c2n[nH]c3cccc1c23 -0.143, COc1ccc(Cn2ccc3ccc(C(=O)NO)cc32)cc1 -0.033, COc1cc(C(=O)O)ccc1NC(=O)[C@@H]1N[C@@H](CC(C)(C)C)[C@](C#N)(c2ccc(Cl)cc2F)[C@H]1c1cccc(Cl)c1F [idasanutlin] 0.131, O=C1NC(=NCc2cccs2)S/C1=C\c1ccc2ncccc2c1 -0.002, NC(=O)c1cnc(N[C@@H]2CCCC[C@@H]2N)nc1Nc1cccc(-n2nccn2)c1 -0.031, Cc1ccc(-n2nc(C(C)(C)C)cc2NC(=O)Nc2ccc(OCCN3CCOCC3)c3ccccc23)cc1 [doramapimod] 0.082, CC(=O)c1cnc2ccc(-c3cc(Cl)c(O)c(Cl)c3)nc2c1N[C@H]1CC[C@H](CN(C)C)CC1 -0.085

molecular target: YBX1 (UniProt P67809); assay: as above
Summary of the method: as §1

YBX1 (UniProt P67809), sequence (P67809 whole entry, looked up): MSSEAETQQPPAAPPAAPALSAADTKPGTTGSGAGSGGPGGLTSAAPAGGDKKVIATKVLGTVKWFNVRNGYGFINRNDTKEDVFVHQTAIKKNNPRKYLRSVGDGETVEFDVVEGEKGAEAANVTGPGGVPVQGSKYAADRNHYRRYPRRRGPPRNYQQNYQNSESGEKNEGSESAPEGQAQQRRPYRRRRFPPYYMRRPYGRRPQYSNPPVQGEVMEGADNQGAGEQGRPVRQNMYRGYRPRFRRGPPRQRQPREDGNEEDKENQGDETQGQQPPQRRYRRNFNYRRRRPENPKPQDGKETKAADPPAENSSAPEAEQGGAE

log2 fold change, inactive:
CN1CCN(CCOc2cc(OC3CCOCC3)c3c(Nc4c(Cl)ccc5c4OCO5)ncnc3c2)CC1 [saracatinib] -0.027, C[C@@H](N)c1ccc(C(=O)Nc2ccnc3[nH]ccc23)cc1 0.28, Fc1ccc(Cl)cc1-c1nc(Nc2ccncc2)c2nccnc2n1 -0.273, Cc1cc(Nc2cc(N3CCN(C)CC3)nc(Sc3ccc(NC(=O)C4CC4)cc3)n2)n[nH]1 [tozasertib] -0.041, c1cc(OCCN2CCCCC2)cc(-c2n[nH]c3ccc(-c4nnc[nH]4)cc23)c1 -0.156, C/C(=N\NC(=O)c1cccc(S(=O)(=O)N2CCOCC2)c1)c1cc(Cl)ccc1O -0.242, O=C(Nc1cccc(Nc2ncc(Br)c(NCCc3cnc[nH]3)n2)c1)N1CCCC1 0.103, NC1(c2ccc(-c3nc4ccn5c(=O)[nH]nc5c4cc3-c3ccccc3)cc2)CCC1 0.306, Cc1cccc(-c2[nH]c(C(C)(C)C)nc2-c2ccc3nccnc3c2)n1 -0.11, CC(C)N(C[C@H]1O[C@@H](n2cnc3c(N)ncnc32)[C@H](O)[C@@H]1O)[C@H]1C[C@@H](CCc2nc3cc(C(C)(C)C)ccc3[nH]2)C1 [pinometostat] 0.053, COc1cc2nc(-c3cc(F)ccc3O)nc(N[C@@H]3CNC[C@H]3C(C)(C)O)c2cc1OC -0.054, CNC(=O)c1ccccc1Nc1nc(Nc2ccc(N3CCOCC3)cc2OC)ncc1Cl 0.01, O=C(Nc1nc2ccccc2n1CCN1CCOCC1)c1cccc([N+](=O)[O-])c1 [IRAK-1-4 Inhibitor I] -0.117, C[C@@H](Oc1cc(-c2cnn(C3CCNCC3)c2)cnc1N)c1c(Cl)ccc(F)c1Cl [crizotinib] 0, COc1cc(Nc2ncc3c(n2)-c2ccc(Cl)cc2C(c2c(F)cccc2OC)=NC3)ccc1C(=O)O [alisertib] -0.066, CN1CC[C@H](c2c(O)cc(O)c3c(=O)cc(-c4ccccc4Cl)oc23)[C@H](O)C1 [alvocidib] 0.295, CN1CCc2c(c3ccccc3n2Cc2ccc(C(=O)NO)cc2)C1 [Tubastatin A] 0.022, O=C1c2ccccc2-c2n[nH]c3cccc1c23 -0.051, CNCc1ccc(-c2[nH]c3cc(F)cc4c3c2CCNC4=O)cc1 [rucaparib] 0.253

From the supplement of paper PMC10849652
